Results on 66 compounds are retold here after the antibiotic and cytotoxicity screens of Wong et al. (2023).

Screen size: about 39,000 compounds; about 3,300 (8.5%) were called active. The sample holds actives, similar compounds and a random draw of the others, so the mix is not that of the screen.

The test system of this assay is HepG2. The assay is described as follows: cytotoxicity call (relative viability < 0.9). The settings on record: 10 µM.
As to `NC(=O)NS(=O)(=O)c1ccc(N)cc1`, the cytotoxicity call was “inactive”.

On to `C[C@@H]1CN([C@@H](C)CO)C(=O)c2cc(NS(=O)(=O)c3ccccc3)ccc2O[C@@H]1CN(C)C(=O)Nc1cccc2ccccc12`, for which the cytotoxicity call was “inactive”.

For `CC1(C)CCC(c2ccc(Cl)cc2)=C(CN2CCN(c3ccc(C(=O)NS(=O)(=O)c4ccc(N[C@@H](CCN5CCOCC5)CSc5ccccc5)c(S(=O)(=O)C(F)(F)F)c4)cc3)CC2)C1`, the cytotoxicity call is “active”.

For `COc1cccc(NC(=O)N2C[C@@H](O)COC[C@H]3O[C@H](CC(=O)NC4Cc5ccccc5C4)CC[C@@H]32)c1`, the cytotoxicity call was “inactive”.

`O=C(C[C@H]1CC[C@H]2[C@@H](COC[C@@H](O)CN2S(=O)(=O)c2ccccc2)O1)NCCN1CCCC1`: the cytotoxicity call was “inactive”.

With `C[C@@H]1CN([C@H](C)CO)C(=O)c2cc(NC(=O)Cn3cnnn3)ccc2O[C@H]1CN(C)Cc1ccc(Cl)c(Cl)c1`, the cytotoxicity call is “inactive”.

Consider `COc1ccc(S(=O)(=O)Nc2ccc3c(c2)C(=O)N([C@@H](C)CO)C[C@@H](C)[C@H](CN(C)S(=O)(=O)c2ccc(Cl)cc2)OCCCC[C@@H](C)O3)cc1`, for which the cytotoxicity call is “inactive”.

With `O=C(C[C@H]1C=C[C@@H](NC(=O)C2CC2)[C@@H](CO)O1)NCCCN1CCOCC1`, the cytotoxicity call was “inactive”.

With `Nc1nnc(SC[C@@H](O)CO)s1`, the cytotoxicity call was “inactive”.

`COc1ccc(S(=O)(=O)Nc2cccc3c2O[C@H](CN(C)C(=O)Nc2c(C)noc2C)[C@@H](C)CN([C@H](C)CO)C3=O)cc1`: the cytotoxicity call is “active”.

With `C[C@@H]1CN([C@H](C)CO)C(=O)Cc2cc(NC(=O)Nc3ccc(C(F)(F)F)cc3)ccc2O[C@@H]1CN(C)C(=O)Nc1ccc2c(c1)OCO2`, the cytotoxicity call was “active”.

Turning to `COc1ccc(C#Cc2ccc3c(c2)O[C@H](CN(C)S(=O)(=O)c2ccccc2F)[C@@H](C)CN([C@H](C)CO)S3(=O)=O)cc1`, the cytotoxicity call is “inactive”.

For the compound `COc1ccc(NC(=O)N(C)C[C@H]2OCCCC[C@H](C)Oc3ccc(NC(=O)C4CCCCC4)cc3C(=O)N([C@H](C)CO)C[C@@H]2C)cc1`, the cytotoxicity call was “inactive”.

With `C[C@@H]1CN([C@H](C)CO)C(=O)c2cc(NC(=O)Nc3ccc(C(F)(F)F)cc3)ccc2O[C@@H](C)CCCCO[C@H]1CN(C)C(=O)Nc1ccc(C(F)(F)F)cc1`, the cytotoxicity call is “active”.

As for `C[C@H](CO)N1C[C@H](C)[C@@H](CN(C)Cc2ccc(Oc3ccccc3)cc2)Oc2ccc(NC(=O)Nc3ccc(F)cc3)cc2CC1=O`, the cytotoxicity call is “active”.

In the case of `C[C@@H]1CN([C@@H](C)CO)C(=O)c2cc(N(C)C)ccc2O[C@@H](C)CCCCO[C@H]1CN(C)Cc1ccc(C(F)(F)F)cc1`, the cytotoxicity call was “inactive”.

With `C[C@H](CO)N1C[C@H](C)[C@@H](CN(C)Cc2ccc(Oc3ccccc3)cc2)Oc2ccc(NC(=O)Cc3cn(C)c4ccccc34)cc2C1=O`, the cytotoxicity call was “active”.

In the case of `C[C@@H]1CN([C@@H](C)CO)C(=O)c2cc(NC(=O)NC3CCCCC3)ccc2O[C@H]1CN(C)Cc1ccc(-c2ccccc2)cc1`, the cytotoxicity call was “inactive”.

`C[C@@H]1CN([C@H](C)CO)C(=O)c2cc(NC(=O)NC3CCCCC3)ccc2O[C@@H]1CN(C)Cc1ccc(C(=O)Nc2ccccc2N)cc1`: the cytotoxicity call is “inactive”.

Consider `CC(C)NC(=O)N(C)C[C@@H]1Oc2ncc(-c3ccc(C(=O)N(C)C)cc3)cc2C(=O)N([C@@H](C)CO)C[C@H]1C`, for which the cytotoxicity call was “inactive”.

Turning to `COCC#Cc1cnc2c(c1)C(=O)N([C@H](C)CO)C[C@@H](C)[C@@H](CN(C)C(=O)CN1CCOCC1)O2`, the cytotoxicity call was “inactive”.

As to `COc1ccc(N2C(=O)C[C@@H](c3ccc(Br)cc3)[C@H]2C(=O)Nc2cccc3cccnc23)cc1`, the cytotoxicity call is “inactive”.

`C[C@@H]1CN([C@H](C)CO)C(=O)c2cccc(NS(C)(=O)=O)c2O[C@H]1CN(C)C(=O)Nc1ccc(F)cc1`: the cytotoxicity call was “inactive”.

On to `C[C@@H]1CCCCO[C@@H](CN(C)Cc2ccccc2)[C@@H](C)CN([C@@H](C)CO)C(=O)c2cc(NC(=O)Cc3ccccc3)ccc2O1`, for which the cytotoxicity call is “inactive”.

As for `C[C@@H]1CCCCO[C@H](CN(C)CC2CC2)[C@H](C)CN([C@@H](C)CO)C(=O)c2cc(NC(=O)Cc3ccccc3)ccc2O1`, the cytotoxicity call was “inactive”.

`Cc1ccc(S(=O)(=O)Nc2ccc3c(c2)C(=O)N([C@H](C)CO)C[C@H](C)[C@@H](CN(C)Cc2ccc4c(c2)OCO4)OCCCC[C@@H](C)O3)cc1`: the cytotoxicity call was “inactive”.

Consider `COc1ccc(NC(=O)Nc2ccc3c(c2)C(=O)N([C@H](C)CO)C[C@@H](C)[C@H](CN(C)S(=O)(=O)c2ccccc2)OCCCC[C@H](C)O3)cc1`, for which the cytotoxicity call was “active”.

Turning to `CCOC(=O)[C@H](Cc1c[nH]c2ccccc12)NC(=O)Cn1cc(C(=O)NO)nn1`, the cytotoxicity call is “inactive”.

`COc1ccc(CNC(=O)C[C@@H]2CC[C@H]3[C@@H](COC[C@H](O)CN3S(=O)(=O)c3ccc(OC)cc3)O2)cc1`: the cytotoxicity call was “inactive”.

`C[C@H](CO)N1C[C@H](C)[C@H](CN(C)Cc2ccc(C(F)(F)F)cc2)OCCCC[C@H](C)Oc2ccc(NC(=O)c3ccncc3)cc2C1=O`: the cytotoxicity call was “inactive”.

For the compound `C[C@H]1CCCCO[C@H](CN(C)C(=O)Nc2ccc(C(F)(F)F)cc2)[C@@H](C)CN([C@@H](C)CO)C(=O)c2cc(NC(=O)NC3CCCCC3)ccc2O1`, the cytotoxicity call was “inactive”.

Take `COc1cccc(S(=O)(=O)Nc2ccc3c(c2)[C@H]2C[C@H](CC(=O)N4CCCCC4)O[C@H](CO)[C@H]2O3)c1`: the cytotoxicity call is “inactive”.

Consider `Cc1ccc(S(=O)(=O)Nc2ccc3c(c2)C(=O)N([C@H](C)CO)C[C@@H](C)[C@@H](CN(C)CC2CCCCC2)OCCCC[C@@H](C)O3)cc1`, for which the cytotoxicity call was “active”.

For the compound `COCC#Cc1ccc([C@@H]2[C@@H](CO)N3C(=O)CN(C(=O)CN4CCOCC4)C[C@H]23)cc1`, the cytotoxicity call is “inactive”.

For `COc1ccc([C@@H]([C@H](Cc2ccccc2)OC(C)=O)N2C[C@H](CC(=O)N(C)C)[C@@H]3C(=NO[C@H]3c3ccccc3)[C@@H]2Cc2ccccc2)cc1`, the cytotoxicity call is “inactive”.

With `O=S(=O)(NCCCN(C/C=C/c1ccc(F)cc1)C/C=C/c1ccc(F)cc1)c1cccc2cnccc12`, the cytotoxicity call is “inactive”.

As to `COc1ccccc1CN1C(=O)c2ccccc2[C@@]2(Cc3ccccc3N(C3CC3)C2=O)[C@@H]1c1ccc(CO)cc1`, the cytotoxicity call was “inactive”.

On to `O=C(C[C@@H]1CC[C@H]2[C@@H](COC[C@@H](O)CN2C(=O)c2ccccc2)O1)NCCCN1CCOCC1`, for which the cytotoxicity call was “inactive”.

As to `Cc1ccc(S(=O)(=O)Nc2ccc3c(c2)C(=O)N([C@@H](C)CO)C[C@H](C)[C@@H](CN(C)Cc2ccc(-c4ccccc4)cc2)O3)cc1`, the cytotoxicity call was “inactive”.

Turning to `C[C@H]1CN([C@@H](C)CO)C(=O)Cc2cc(NC(=O)CCC(F)(F)F)ccc2O[C@H]1CN(C)Cc1ccc(-c2ccccc2)cc1`, the cytotoxicity call is “active”.

Regarding `NC(=O)C1CCOCC1`, the cytotoxicity call was “inactive”.

For the compound `CCOC(=O)[C@H](C(C)=O)[C@H]1CCS(=O)(=O)C1`, the cytotoxicity call was “inactive”.

For `Cc1ccc(S(=O)(=O)Nc2ccc3c(c2)CC(=O)N([C@H](C)CO)C[C@@H](C)[C@@H](CN(C)Cc2ccc(C(F)(F)F)cc2)O3)cc1`, the cytotoxicity call is “active”.

In the case of `C[C@H](CO)N1C[C@H](C)[C@H](CN(C)S(=O)(=O)c2cccs2)OCCCC[C@H](C)Oc2ccc(NC(=O)Cc3ccccc3)cc2C1=O`, the cytotoxicity call was “inactive”.

As to `CO[C@H]1CN(C)C(=O)c2ccc(NC(=O)Nc3ccccc3F)cc2OC[C@H](C)N(Cc2ccccc2C(=O)O)C[C@@H]1C`, the cytotoxicity call was “inactive”.

On to `C=CCC[C@@H](Cc1ccc(F)cc1)C(=O)OC[C@@H](Cc1c[nH]c2ccccc12)NC(=O)[C@@H](CC=C)CC(=O)N[C@H](CO)Cc1ccccc1`, for which the cytotoxicity call was “inactive”.

Take `O=C(CCCCCNC(=O)OCc1ccc(CO[C@@H]2C[C@H](c3ccc(Br)cc3)C=C(C(=O)N3CCN(Cc4ccccc4)CC3)O2)cc1)NO`: the cytotoxicity call is “inactive”.

Consider `C[C@@H]1CN([C@@H](C)CO)C(=O)Cc2cc(NC(=O)Nc3ccc(C(F)(F)F)cc3)ccc2O[C@H]1CN(C)Cc1ccccc1`, for which the cytotoxicity call is “inactive”.

For `Cc1ccc2ncc(-c3ccc4cc(C)ccc4n3)cc2c1`, the cytotoxicity call is “inactive”.

As for `C[C@@H]1CN([C@@H](C)CO)C(=O)c2cc(NC(=O)Nc3ccc(F)cc3)ccc2O[C@@H](C)CCCCO[C@H]1CN(C)CC1CC1`, the cytotoxicity call was “inactive”.

With `O=C(C[C@@H]1CC=CCCC(=O)OC[C@H](Cc2c[nH]c3ccccc23)NC1=O)N[C@H](CO)Cc1ccccc1`, the cytotoxicity call is “inactive”.

Regarding `O=C(CCCN1CCN(c2ccccn2)CC1)c1ccc(F)cc1`, the cytotoxicity call is “inactive”.

On to `COc1ccc(C(=O)Nc2ccc(CN3C(=O)[C@]4(O[C@H](CC(=O)N5Cc6ccccc6C[C@H]5CO)[C@@H]([Si](C)(C)c5ccc(OC)cc5)[C@@H]4C)c4ccccc43)cc2)cc1`, for which the cytotoxicity call was “active”.

Consider `NCc1cccc2nsnc12`, for which the cytotoxicity call is “inactive”.

Regarding `C[C@@H]1CCCCO[C@H](CN(C)S(=O)(=O)c2cccs2)[C@@H](C)CN([C@H](C)CO)C(=O)c2cc(NC(=O)Cc3ccccc3)ccc2O1`, the cytotoxicity call was “inactive”.

As for `C[C@@H]1CN([C@H](C)CO)C(=O)Cc2cc(NC(=O)NC3CCCCC3)ccc2O[C@H]1CN(C)S(=O)(=O)c1cn(C)cn1`, the cytotoxicity call is “inactive”.

For the compound `C[C@H](CO)N1C[C@H](C)[C@@H](CN(C)C(=O)Nc2ccc3c(c2)OCO3)Oc2ccc(NC(=O)Nc3ccc(C(F)(F)F)cc3)cc2CC1=O`, the cytotoxicity call is “inactive”.

Consider `CN(C(=O)c1ccc(Cl)c(N2C(=O)CCS2(=O)=O)c1)[C@H]1CCS(=O)(=O)C1`, for which the cytotoxicity call was “inactive”.

For the compound `CCOc1ccc(NC(=O)CC(C)O)cc1` (stereo unspecified), the cytotoxicity call is “inactive”.

On to `COc1ccc(CN(C)C[C@H]2OCCCC[C@@H](C)Oc3ccc(NS(=O)(=O)c4ccc(OC)cc4)cc3C(=O)N([C@H](C)CO)C[C@H]2C)cc1`, for which the cytotoxicity call was “inactive”.

On to `C[C@H](CO)N1C[C@H](C)[C@H](CN(C)S(=O)(=O)c2ccc(Cl)cc2)Oc2ccc(NC(=O)Nc3ccc(C(F)(F)F)cc3)cc2CC1=O`, for which the cytotoxicity call is “active”.

`CNC[C@@H]1Oc2ccc(NC(=O)Cn3cnnn3)cc2C(=O)N([C@@H](C)CO)C[C@H]1C`: the cytotoxicity call was “inactive”.

For the compound `COc1ccc(NC(=O)Nc2ccc3c(c2)C(=O)N([C@@H](C)CO)C[C@@H](C)[C@@H](CN(C)S(=O)(=O)c2ccc(OC)cc2)OCCCC[C@@H](C)O3)cc1`, the cytotoxicity call is “inactive”.

Consider `COc1ccc(S(=O)(=O)Nc2ccc3c(c2)C(=O)N([C@H](C)CO)C[C@@H](C)[C@@H](CN(C)Cc2ccc(C(F)(F)F)cc2)OCCCC[C@@H](C)O3)cc1`, for which the cytotoxicity call is “active”.

For `CC(C)=CCCC(C)=CCC1=C(C)C(=O)c2ccccc2C1=O`, the cytotoxicity call was “inactive”.

In the case of `C[C@@H]1CCCCO[C@@H](CN(C)S(=O)(=O)c2ccccc2)[C@@H](C)CN([C@H](C)CO)C(=O)c2cc(NC(=O)Nc3ccc(C(F)(F)F)cc3)ccc2O1`, the cytotoxicity call was “inactive”.
